# Laboratory results: PubChem BioAssay (NCATS)
# “And” between values parts separate entries of the source, which are not always exact repeats. Equal entries are not always repeated. A number with no mark means an inactive call. Results filed as inconclusive are left out. Where a call stands in place of a potency, no number is given. The source made the active and inactive calls. Unless noted, calls come from the whole dose curve; as a rule, active = well fitted curve in either direction with a large enough effect (not every such curve was filed as active); inconclusive = small, poorly fitted or top-dose-only effect, or another doubt; inactive = flat fitted curve, though single readings scatter.
# Legend:
# [1] = AP1 Signaling Pathway (AID 357)
# Method in brief: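 ME-180 cells with beta-lactamase reporter under AP-1 response element, stimulated with EC50 EGF; compounds tested in titration series, 5 h at 37 °C. CCF4 substrate added 2.5 h at room temperature; 460/530 nm emission ratio gave %activity and AC50.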
# [2] = target: Cytochrome P450 1A2 (Homo sapiens) (UniProt P05177); test: p450-cyp1a2 (AID 410; calls by dose curve; note: potency is the fitted concentration of half-maximal effect)
# Sequence of Cytochrome P450 1A2 (Homo sapiens) (P05177 whole entry, looked up): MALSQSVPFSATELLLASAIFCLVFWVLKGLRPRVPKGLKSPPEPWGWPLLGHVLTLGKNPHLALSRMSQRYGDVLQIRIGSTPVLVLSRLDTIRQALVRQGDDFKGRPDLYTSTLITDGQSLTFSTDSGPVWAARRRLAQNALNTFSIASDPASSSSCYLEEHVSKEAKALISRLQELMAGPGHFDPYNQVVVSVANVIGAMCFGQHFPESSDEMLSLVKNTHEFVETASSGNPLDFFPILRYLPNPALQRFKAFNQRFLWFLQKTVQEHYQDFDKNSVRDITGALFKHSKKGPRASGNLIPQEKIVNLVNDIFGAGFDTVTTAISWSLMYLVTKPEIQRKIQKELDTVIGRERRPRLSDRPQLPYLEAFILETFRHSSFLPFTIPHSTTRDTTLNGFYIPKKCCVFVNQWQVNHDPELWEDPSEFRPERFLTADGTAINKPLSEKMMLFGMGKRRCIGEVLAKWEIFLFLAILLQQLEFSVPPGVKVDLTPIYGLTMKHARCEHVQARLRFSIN
# Method in brief: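 Read-out is luminescence from luciferin produced by CYP1A2 demethylation of Luciferin-ME (100uM, at Km). Detection reagent stopped the 60 min NADPH-dependent reaction; signals were normalized to 57 uM furafylline.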
# [3] = NFAT Signaling Pathway (AID 444);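 note: carbachol stimulus at about its EC50 of 1 µM final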
# Method in brief: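 Jurkat cells carrying an NFAT-driven β-lactamase reporter and co-transfected muscarinic M1 receptor were treated with compound plus carbachol (1 uM final, an EC50 level) for 5 h at 37 °C. CCF4 loading followed for 1 h at RT; 460/530 nm ratio gave %activity.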
# [4] = Stat Signaling Pathway (AID 446); conditions: ME-180 (cervical carcinoma) SIE beta-lactamase reporter, IL-6 stimulated, 5 h;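 note: ME-180 cervical cancer cells given 40 pM IL-6 alongside compound; SIE-controlled beta-lactamase reporter measured as 460/530 nm FRET emission ratio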
# Method in brief: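 Emission at 460 and 530 nm (excitation 405 nm) reports SIE-controlled beta-lactamase in ME-180 cells. Cells received compound with 40 pM IL-6 for 5 hrs at 37 C; data scaled between 300 pM IL-6 and 125 nM JAK-inhibitor controls.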
# [5] = target: Glucocorticoid receptor (Homo sapiens) (UniProt P04150); test: GR-GFP Redistribution (AID 450;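 active = compounds whose dose series gives a full or clear partial fitted curve of increased nuclear translocation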; note: potency is the fitted concentration of half-maximal effect); conditions: U2OS GR-GFP nuclear translocation, laser cytometry, 2 h
# Sequence of Glucocorticoid receptor (Homo sapiens) (P04150 whole entry, looked up, the tested form may be a part): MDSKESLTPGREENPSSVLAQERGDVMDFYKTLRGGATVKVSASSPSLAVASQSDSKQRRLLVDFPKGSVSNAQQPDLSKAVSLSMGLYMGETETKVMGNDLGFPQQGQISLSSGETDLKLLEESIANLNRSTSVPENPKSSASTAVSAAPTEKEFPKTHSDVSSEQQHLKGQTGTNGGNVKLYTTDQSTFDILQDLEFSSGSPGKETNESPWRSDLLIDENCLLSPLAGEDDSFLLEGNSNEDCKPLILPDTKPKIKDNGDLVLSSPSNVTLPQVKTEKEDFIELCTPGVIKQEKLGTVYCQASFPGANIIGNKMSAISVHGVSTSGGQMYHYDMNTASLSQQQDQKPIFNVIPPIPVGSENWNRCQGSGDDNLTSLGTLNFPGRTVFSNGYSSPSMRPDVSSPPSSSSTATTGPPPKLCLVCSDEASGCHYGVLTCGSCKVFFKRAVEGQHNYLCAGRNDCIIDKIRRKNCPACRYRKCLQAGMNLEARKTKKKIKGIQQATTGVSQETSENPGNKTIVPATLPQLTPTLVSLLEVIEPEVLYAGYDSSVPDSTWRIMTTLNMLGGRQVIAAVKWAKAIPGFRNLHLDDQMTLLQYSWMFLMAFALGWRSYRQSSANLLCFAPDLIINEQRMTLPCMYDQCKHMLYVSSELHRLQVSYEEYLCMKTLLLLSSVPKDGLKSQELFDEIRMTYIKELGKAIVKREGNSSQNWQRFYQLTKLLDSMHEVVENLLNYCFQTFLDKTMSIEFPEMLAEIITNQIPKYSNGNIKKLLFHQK
# [6] = target: Glucocorticoid receptor (Homo sapiens) (UniProt P04150); test: GR-EFC Redistribution (AID 451; calls by dose curve; note: potency is the fitted concentration of half-maximal effect); conditions: CHO-K1 GR-EFC translocation, beta-gal luminescence, 2 h
# Method in brief: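 CHO-K1 cells stably expressing nuclear-localized β-gal enzyme acceptor and GR fused C-terminally to the enzyme donor fragment; ligand-driven nuclear translocation restores β-gal by complementation. Compounds titrated up to 46 uM final, 2 h at 37 °C; luminescence read.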
# [7] = target: Mitogen-activated protein kinase 10 (Mus musculus) (UniProt Q61831); test: JNK3 AlphaScreen Assay (AID 530);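 note: kinase came from lysate of stimulated human HepG2 cells; signal reports phosphorylation of biotinylated GST-cJun 1-79 at Ser73 with 10 µM ATP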
# Method in brief: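 Biotinylated GST-cJun(1-79) served as substrate for JNK3 in HepG2 lysates stimulated with IL-1beta and TNF-alpha. ATP was 10 uM final, pH 7.6. Ser73 phosphorylation was quantified by AlphaScreen (680 nm excitation).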
# [8] = Cell Viability - BJ (AID 421; calls by dose curve;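 note: potency is the fitted concentration of half-maximal effect; cells exposed to compound for 40 hours at 37 °C before readout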); conditions: BJ fibroblast viability, qHTS
# Method in brief: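 Cytotoxicity in human BJ foreskin fibroblasts is scored as loss of cellular ATP after a 40-hour exposure, measured by luciferase luminescence. Controls are DMSO and 100 uM tamoxifen.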
# [9] = Cell Viability - Jurkat (AID 426;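 active = dose-dependent loss of cell ATP signal giving a full or clear fitted curve, ranked by lower potency value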;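 note: potency is the fitted concentration of half-maximal effect; cells exposed to compound for 40 hours at 37 °C before ATP read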); conditions: qHTS
# Method in brief: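 Cytotoxicity was scored as loss of cellular ATP, measured by luciferase-based luminescence, in Jurkat clone E6-1 cells after 40 h compound treatment; tamoxifen and doxorubicin served as positive controls.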
# [10] = Cell Viability - Hek293 (AID 427;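 active = compounds whose dose-response curve shows a full or clear partial loss of cell viability, called from curve shape rather than a numeric limit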;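 note: potency is the fitted concentration of half-maximal effect; cells exposed to compound for 40 hours at 37 °C before reading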); conditions: qHTS
# Method in brief: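 qHTS, human embryonic kidney (adenovirus-transformed) cells; 40 hr cpd, 37 °C; CellTiter-Glo ATP luminescence. Norm: DMSO = 0, 100 uM tamoxifen = 100% inhibition. Hill-fit AC50.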
# [11] = Cell Viability - HepG2 (AID 433; calls by dose curve;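 note: potency is the fitted concentration of half-maximal effect; potency for ATP loss meaning cytotoxicity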); conditions: qHTS
# Method in brief: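 HepG2 hepatocellular carcinoma cells (1500/well) were treated with compounds for 40 h at 37 °C in complete medium; intracellular ATP was read by CellTiter-Glo luminescence. Data were normalized to DMSO and 100 uM tamoxifen, and AC50 came from Hill fits.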
# [12] = Cell Viability - MRC5 (AID 434; calls by dose curve;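 note: potency is the fitted concentration of half-maximal effect; potency reflects cytotoxicity seen as loss of intracellular ATP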); conditions: MRC5 lung fibroblast viability, qHTS
# Method in brief: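 Decrease in intracellular ATP, quantified by luciferase light output, reflects compound toxicity toward MRC5 cells exposed for 40 hr in complete culture medium. Concentration-response curves, scaled between DMSO and 100 uM tamoxifen, gave AC50 values.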
# [13] = Cell Viability - SK-N-SH (AID 435; calls by dose curve;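 note: potency is the fitted concentration of half-maximal effect; compound exposure lasted 40 h at 37 °C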); conditions: SK-N-SH neuroblastoma cell viability qHTS
# Method in brief: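 SK-N-SH human neuroblastoma cells (1500/well) were exposed to compounds in complete medium for 40 h at 37 °C, and intracellular ATP was then measured by CellTiter-Glo luminescence. AC50 was taken from Hill fits, normalized to DMSO and 100 uM tamoxifen.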
# [14] = Cell Viability - N2a (AID 540; active = well fitted curve in the direction sought with a large enough effect; an effect the other way counts as inactive or inconclusive; note: nearly all actives have a fitted effect of over 45% in size); conditions: N2a mouse neuroblastoma cell viability; activity change, negative = cytotoxicity: at 92.2 µM (top of the series)
# Method in brief: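 In this qHTS cytotoxicity screen, ATP-dependent luciferase luminescence reports viable N2a cells after a 40 hr compound exposure in complete culture medium. Potencies are AC50 values from standard Hill equation fits.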
# [15] = Cell Viability - HUV-EC-C (AID 542; active = well fitted curve in the direction sought with a large enough effect; an effect the other way counts as inactive or inconclusive; note: nearly all actives have a fitted effect of over 35% in size)
# Method in brief: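 Concentration-dependent ATP loss in HUV-EC-C cells is the measure. Exposure lasts 40 hr at 37 °C; luminescence follows CellTiter-Glo addition, and Hill fits give AC50.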
# [16] = Cell Viability - H-4-II-E (AID 543; active = well fitted curve in the direction sought with a large enough effect; an effect the other way counts as inactive or inconclusive; note: nearly all actives have a fitted effect of over 35% in size)
# Method in brief: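 AC50 from Hill-modelled qHTS concentration-response curves. H-4-II-E rat hepatoma cells in complete medium, 40 hr exposure at 37 °C, viability by CellTiter-Glo ATP luminescence.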
# [17] = Cell Viability - SH-SY5Y (AID 544; active = well fitted curve in the direction sought with a large enough effect; an effect the other way counts as inactive or inconclusive; note: nearly all actives have a fitted effect of over 55% in size); conditions: SH-SY5Y neuroblastoma cell viability; viability change, negative = cytotoxic: at 92.2 µM (top of the series)
# Method in brief: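 Quantitative HTS in SH-SY5Y neuroblastoma cells, 40 hr treatment at 37 °C, ATP content by luciferase luminescence; AC50 from Hill fits.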
# [18] = Cell Viability - Renal Proximal Tubule (AID 545; active = well fitted curve in the direction sought with a large enough effect; an effect the other way counts as inactive or inconclusive; note: nearly all actives have a fitted effect of over 40% in size); conditions: renal proximal tubule cells viability, primary cells of rat origin; activity change, negative = cytotoxicity: at 91.7 µM (top of the series)
# Method in brief: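 Primary rat renal proximal tubule cells (1000/well) were treated with compounds for 40 hr at 37 °C in complete medium. Intracellular ATP was measured by CellTiter-Glo luminescence, and AC50 values came from Hill-equation fits of concentration-response data.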
# [19] = Cell Viability - Mesenchymal (AID 546; active = well fitted curve in the direction sought with a large enough effect; an effect the other way counts as inactive or inconclusive;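 note: cells exposed to compound for 40 hours before reading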); conditions: mesenchymal cells viability, qHTS; activity change, negative = cytotoxicity: at 91.7 µM (top of the series)
# Method in brief: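 In this qHTS cytotoxicity format, glomerulus-derived human mesenchymal kidney cells received compound for 40 hr, then luciferase-based ATP quantitation. Concentration-response data were fitted with the Hill equation.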
smiles,measurement,setting,value
CC(=O)CCCCn1c(=O)c2c(ncn2C)n(C)c1=O,outcome,[1],inactive
same,Potency,[2],31.6 µM (active) and 12.6 µM (active)
same,outcome,[3],inactive
same,"activity, negative = inhibition",[4]; at 17.2 µM (top of the series),-10.5%
same,"activity, negative = inhibition",[4]; at 38 µM (top of the series),9.49%
same,Potency,[5],> 46 µM and > 20.6 µM
same,Potency,[6],> 46 µM and > 20.6 µM
same,outcome,[7],inactive
CC(C)OC(=O)C(C)(C)Oc1ccc(C(=O)c2ccc(Cl)cc2)cc1,outcome,[1],inactive
same,Potency,[2],12.6 µM (active) and 5.01 µM (active)
same,Potency,[5],> 46 µM and > 20.6 µM
same,Potency,[6],> 46 µM and > 20.6 µM
COCCCCC(=NOCCN)c1ccc(C(F)(F)F)cc1,outcome,[1],inactive
same,Potency,[2],158 nM (active) and 39.8 nM (active) and 15.8 nM (active)
same,outcome,[3],inactive
same,"activity, negative = inhibition",[4]; at 17.2 µM (top of the series),-3.51%
same,"activity, negative = inhibition",[4]; at 38 µM (top of the series),-10.7%
same,Potency,[5],> 46 µM and > 20.6 µM
same,Potency,[6],> 46 µM and > 20.6 µM
CCN(CC)CCOC(=O)c1ccc(N)cc1,outcome,[1],inactive
same,Potency,[2],inactive
same,"activity, negative = inhibition",[4]; at 17.2 µM (top of the series),13%
same,"activity, negative = inhibition",[4]; at 38 µM (top of the series),-13.6%
same,outcome,[7],inactive
NC(N)=Nc1nc(CSCC/C(N)=N/S(N)(=O)=O)cs1,outcome,[1],inactive
same,outcome,[3],inactive
same,"activity, negative = inhibition",[4]; at 17.2 µM (top of the series),12% and 11.5%
same,"activity, negative = inhibition",[4]; at 38 µM (top of the series),1.63%
same,Potency,[5],> 46 µM and > 20.6 µM
same,Potency,[6],> 46 µM and > 20.6 µM
same,outcome,[7],inactive
CCN(CC)CCNC(=O)c1ccc(N)cc1,outcome,[1],inactive
same,outcome,[3],inactive
same,"activity, negative = inhibition",[4]; at 17.2 µM (top of the series),5.34% and 0.638%
same,"activity, negative = inhibition",[4]; at 38 µM (top of the series),3.95%
same,outcome,[7],inactive
NCCS,outcome,[1],inactive
same,Potency,[2],inactive
same,outcome,[3],inactive
same,"activity, negative = inhibition",[4]; at 38 µM (top of the series),-9.49%
same,outcome,[7],inactive
COc1ccc(-c2coc3cc(O)cc(O)c3c2=O)cc1,outcome,[1],inactive
same,Potency,[2],3.98 µM (active)
same,outcome,[3],inactive
same,"activity, negative = inhibition",[4]; at 17.2 µM (top of the series),5.25%
same,Potency,[5],> 46 µM and > 20.6 µM
same,Potency,[6],> 46 µM
same,outcome,[7],inactive
C[N+](C)(C)CC(=O)O,outcome,[1],inactive
same,Potency,[2],inactive
same,outcome,[3],inactive
same,"activity, negative = inhibition",[4]; at 38 µM (top of the series),-8.86%
same,outcome,[7],inactive
O=C1NC(=O)C(c2ccccc2)(c2ccccc2)N1,outcome,[1],inactive
same,Potency,[2],inactive
same,Potency,[8],> 92 µM
same,Potency,[9],> 92 µM
same,Potency,[10],> 92 µM
same,Potency,[11],> 92 µM
same,Potency,[12],> 92 µM
same,Potency,[13],> 92 µM
same,outcome,[3],inactive
same,"activity, negative = inhibition",[4]; at 17.2 µM (top of the series),-0.146%
same,"activity, negative = inhibition",[4]; at 38 µM (top of the series),-3.08%
same,Potency,[5],> 46 µM and > 20.6 µM
same,Potency,[6],> 46 µM
same,outcome,[7],inactive
same,Potency,[14],inactive
same,Potency,[15],inactive
same,Potency,[16],inactive
same,Potency,[17],inactive
same,Potency,[18],inactive
same,Potency,[19],inactive
CCCCC1C(=O)N(c2ccccc2)N(c2ccccc2)C1=O,outcome,[1],inactive
same,Potency,[2],inactive
same,Potency,[8],> 92 µM
same,Potency,[10],> 92 µM
same,Potency,[11],> 92 µM
same,Potency,[12],> 92 µM
same,Potency,[13],> 92 µM
same,outcome,[3],inactive
same,"activity, negative = inhibition",[4]; at 17.2 µM (top of the series),-15.3%
same,"activity, negative = inhibition",[4]; at 38 µM (top of the series),-22.4%
same,Potency,[5],> 46 µM and > 20.6 µM
same,Potency,[6],> 46 µM
same,outcome,[7],inactive
same,Potency,[14],inactive
same,Potency,[15],inactive
same,Potency,[16],inactive
same,Potency,[17],inactive
same,Potency,[18],inactive
same,Potency,[19],inactive
COc1ccccc1N1CCN(CCCNc2cc(=O)n(C)c(=O)n2C)CC1,outcome,[1],inactive
same,Potency,[2],inactive
same,outcome,[3],inactive
same,"activity, negative = inhibition",[4]; at 17.2 µM (top of the series),-0.455%
same,"activity, negative = inhibition",[4]; at 38 µM (top of the series),1.93%
same,outcome,[7],inactive
